Several values for one entry are separate records, joined by “and”; a condition that tells them apart may be missing. Equal values may be shown once. Records with an inconclusive call do not appear. A call without a number means that no potency is given here. Unmarked numbers belong to inactive results. Activity calls are given as the source filed them. The call rests on the fitted dose curve.
Potency means the concentration at half of the fitted maximal effect.

5-hydroxytryptamine receptor 2A (Homo sapiens), sequence (P28223 whole entry, looked up): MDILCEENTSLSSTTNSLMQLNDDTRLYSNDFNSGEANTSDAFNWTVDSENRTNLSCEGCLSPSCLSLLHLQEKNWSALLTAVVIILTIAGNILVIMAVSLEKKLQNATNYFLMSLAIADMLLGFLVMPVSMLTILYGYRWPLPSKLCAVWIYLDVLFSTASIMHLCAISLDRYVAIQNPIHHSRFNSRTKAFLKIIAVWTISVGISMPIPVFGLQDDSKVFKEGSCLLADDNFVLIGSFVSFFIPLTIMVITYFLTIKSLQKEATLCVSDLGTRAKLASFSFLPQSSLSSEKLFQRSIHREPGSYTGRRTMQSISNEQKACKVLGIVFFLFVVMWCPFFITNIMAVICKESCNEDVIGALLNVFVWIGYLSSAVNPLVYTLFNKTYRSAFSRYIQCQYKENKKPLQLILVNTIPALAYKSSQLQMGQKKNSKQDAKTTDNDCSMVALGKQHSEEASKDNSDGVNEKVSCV

This experiment addresses 5-hydroxytryptamine receptor 2A (Homo sapiens) (UniProt P28223). The experiment in a line: 5-hydroxytryptamine receptor 2A (HTR2A) small molecule agonists, cell-based qHTS assay (AID 1963587). Further: nearly all actives have a fitted effect of over 30% in size. Conditions: HTR2A-CHO cells, calcium flux fluorescence, agonist mode; series mostly up to 76.8 µM. The text has this:
National Center for Advancing Translational Sciences [NCATS]
Division of Preclinical Innovation [DPI]
U.S. Environmental Protection Agency [EPA]
National Institutes of Environmental Health Sciences [NIEHS]
National Toxicology Program [NTP]
U.S. Food and Drug Administration [FDA]
The HTR2A receptor is a subtype of the 5-HT2 receptor that belongs to the serotonin receptor family and is a G protein-coupled receptor (GPCR). The HTR2A-CHO cell line stably expressing human 5-hydroxytryptamine receptor 2A (HTR2A) can be used for screening agonists of interactions between 5-HT2 and its ligands. The HTR2A-CHO calcium flux assay is a homogeneous fluorescence-based assay for detecting the intracellular calcium level using FDSS kinetic plate reader system.
HTR2A-CHO cells were dispensed at 2000 cells/3uL/well in 1536-well black-clear bottom plates using a Multidrop Dispenser. After the assay plates were incubated at a 37 C/5% CO2 incubator for 18 h, 3 uL of Dye Loading Buffer was transferred to the assay plate by a Flying Reagent Dispenser. The assay plates were incubated at 37 C for 1h. For agonist mode, 23 nL of compounds dissolved in DMSO, positive controls or DMSO only was transferred to the assay plate by a pin tool. The fluorescence intensity in the plates was measured using FDSS 7000EX kinetic plate reader for 2 min at 1 sec intervals.
(In qHTS, concentration-response curves come from the screen itself.)
For `O=C(c1ccccc1O)c1ccccc1O`, the Potency entry was “inactive”.

For `O=C1OC2(c3cc(Br)c(O)c(Br)c3Oc3c2cc(Br)c(O)c3Br)c2c(Cl)c(Cl)c(Cl)c(Cl)c21`, the Potency is 17.4 µM (active) and 33.4 µM (active).

In the case of `COc1cccc(OC)c1O`, the Potency result was “inactive”.

Take `OCC(CO)N[C@H]1C[C@](O)(CO)[C@@H](O)[C@H](O)[C@H]1O`: the Potency result was “inactive”.

`COC(CC(C)CCCC(C)(C)O)OC` (stereo not given): the Potency result was “inactive”.

In the case of `c1ccsc1`, the Potency result is “inactive”.

Regarding `Nc1nc(=O)n([C@@H]2O[C@H](CO)[C@@H](O)[C@@H]2F)cc1I`, the Potency result is “inactive”.

Regarding `CO[Si](CCCNCCN)(OC)OC`, the Potency entry is “inactive”.

For the compound `O=C1NC2NC(=O)NC2N1` (stereo not given), the Potency result was “inactive”.

Regarding `CCCCCCCCCCCC(=O)N(C)CC(=O)O`, the Potency result was “inactive”.

As to `CC(C)c1ccc(C=O)cc1`, the Potency entry is “inactive”.

Take `O=C(O)c1cccc(C(F)(F)F)c1`: the Potency entry is “inactive”.

With `O=S(=O)(O)c1ccc(N=Nc2c(O)ccc3cc(S(=O)(=O)O)ccc23)cc1`, the Potency entry was “inactive”.

Consider `CC[N+](C)(C)c1cccc(O)c1`, for which the Potency result was “inactive”.

On to `O=C(NCC1CCCCN1)c1cc(OCC(F)(F)F)ccc1OCC(F)(F)F` (stereo not given), for which the Potency entry was “inactive”.

In the case of `CCOC(=O)CN1CCCC1=O`, the Potency entry was “inactive”.

In the case of `CCc1occc(=O)c1O`, the Potency result is “inactive”.

Regarding `NS(=O)(=O)c1ccc(NC(=O)CCC(=O)O)cc1`, the Potency result was “inactive”.

With `CCOCCOC(=O)/C=C/c1ccc(OC)cc1`, the Potency result is “inactive”.

As to `Cc1ccc(N=Nc2c(O)ccc3ccccc23)c(C)c1`, the Potency result is “inactive”.

For the compound `CC(C)c1cccc(O)c1`, the Potency entry is “inactive”.

Consider `COc1cc(CCC(C)=O)ccc1O`, for which the Potency result is “inactive”.

For the compound `OCC(CO)(CO)CO`, the Potency result is “inactive”.

`CNC(=O)[C@H]1O[C@@H](n2cnc3c(NCc4cc(Cl)ccc4OCc4cc(C)no4)ncnc32)[C@H](O)[C@@H]1N`: the Potency entry is “inactive”.

As to `C1=CCC2CC=CC2C1` (stereo not given), the Potency entry is “inactive”.

In the case of `CCCCCCOC(=O)C(C)CC` (stereo not given), the Potency result is “inactive”.

As to `CC/C=C/CCO`, the Potency result was “inactive”.

With `CC(C)Nc1ccccc1`, the Potency entry was “inactive”.

In the case of `CC(=O)c1ccc(O)c(C(N)=O)c1`, the Potency entry is “inactive”.

Consider `CC(C)CC(O)CC(C)C`, for which the Potency result was “inactive”.

Consider `Nc1cccc(N)n1`, for which the Potency entry was “inactive”.

As to `Cc1occc1S`, the Potency result is “inactive”.

As for `O=C(O)CNC(=O)c1ccccc1I`, the Potency entry is “inactive”.

In the case of `Cc1ccc(-c2ccccc2C#N)cc1`, the Potency result was “inactive”.

For the compound `O=S(=O)(O)C(F)(F)F`, the Potency result is “inactive”.

As to `O=C(O)CSCC(=O)NC1CCSC1=O` (stereo not given), the Potency entry is “inactive”.

Turning to `CCCO`, the Potency entry is “inactive”.

Turning to `NCCN1CCNC1=O`, the Potency entry was “inactive”.

In the case of `O=C(Nc1ccc([N+](=O)[O-])cc1Cl)c1cc(Cl)ccc1O`, the Potency entry was “inactive”.

Turning to `C[Si](C)=O`, the activation was 3.07% [at 7.02 µM].

The values above are taken from PubChem BioAssay (Tox21).
